Assay outcomes deposited in PubChem BioAssay by The Scripps Research Institute Molecular Screening Center.
HTR5A ag: counter-screen for OPRM1-OPRD1 agonists: human HTR5A agonism. activation, % at 9.3 µM. P47898. hit rate 0.61% among 340,000. HTR5A agonist assay, luminescence, cell-based. AID 504692; in the data active = activation mostly above about 9.5%, no sharp cut-off; inactive = mostly below about 7.6%;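 also: 0% = cells with vehicle only and 100% = reference agonist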
HTR2A ag: agonists of mouse serotonin 5-HT2A receptor (HTR2A). P35363. CHO-K1 mHTR2A beta-arrestin complementation, luminescence; percent of 30 µM serotonin response. activation, % at 7.6 µM. hit rate 0.66% among 360,000. AID 624169;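 active = activation above a run cutoff, the mean activation of all tested compounds plus 3 SD, cut at about 14% in these data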;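 also: 0% = plate median of compound wells and 100% = 30 µM serotonin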
OPRM1-OPRD1 ag: agonists of human mu-delta opioid receptor heterodimerization; cells, OPRM1-OPRD1 heterodimerization, luminescence; hit rate 0.3% among 340,000; activation, % at 9.3 µM; in the data active = activation above about 18%;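 also: 0% = vehicle-treated cells and 100% = reference agonist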
Target sequence (P35372 whole entry, looked up): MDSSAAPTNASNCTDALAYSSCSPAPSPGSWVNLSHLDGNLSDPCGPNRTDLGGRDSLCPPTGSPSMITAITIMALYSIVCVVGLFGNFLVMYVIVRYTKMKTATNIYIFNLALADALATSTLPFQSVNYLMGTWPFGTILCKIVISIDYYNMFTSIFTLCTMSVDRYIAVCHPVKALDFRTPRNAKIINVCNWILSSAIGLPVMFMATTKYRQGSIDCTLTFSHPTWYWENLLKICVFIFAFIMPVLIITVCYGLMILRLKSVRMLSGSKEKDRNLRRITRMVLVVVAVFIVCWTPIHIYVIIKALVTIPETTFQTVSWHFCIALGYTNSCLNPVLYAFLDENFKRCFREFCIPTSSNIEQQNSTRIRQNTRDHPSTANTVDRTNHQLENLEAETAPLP
Target sequence (P41143 whole entry, looked up): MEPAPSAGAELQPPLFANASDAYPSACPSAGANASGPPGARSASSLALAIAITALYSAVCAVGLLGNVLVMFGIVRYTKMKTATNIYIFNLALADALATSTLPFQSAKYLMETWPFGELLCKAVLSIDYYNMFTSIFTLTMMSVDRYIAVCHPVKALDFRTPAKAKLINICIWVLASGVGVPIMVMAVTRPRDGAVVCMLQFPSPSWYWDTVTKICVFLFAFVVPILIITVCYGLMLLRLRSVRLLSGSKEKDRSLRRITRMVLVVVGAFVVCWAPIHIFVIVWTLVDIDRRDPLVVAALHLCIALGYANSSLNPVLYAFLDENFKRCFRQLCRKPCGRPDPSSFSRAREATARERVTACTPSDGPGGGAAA
HTR5A inv ag: HTR5A inverse agonism, opioid heterodimer counter-screen. P47898. HTR5A cell line, luminescence. inhibition, % at 9.3 µM. hit rate 0.083% among 340,000; in the data active = inhibition mostly above about 23%, no sharp cut-off; inactive = mostly below about 18%;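 also: 0% = cells with DMSO and 100% = no-cell wells with DMSO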
MOR-DOR inv ag: mu-delta opioid heterodimer inverse agonism | cell-based MOR-DOR heterodimer luminescence | hit rate 0.21% among 340,000 | AID 504357 | P35372+P41143 | inhibition, % at 9.3 µM; in the data active = inhibition above about 22%, passing the limit was not always enough;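 also: 0% = cells with DMSO and 100% = wells without cells with DMSO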
Numbers without * were called inactive; . = no result given. Hits are enriched below; roughly 1.6% of the tested compounds scored in any of these assays.

SMILES	HTR5A ag	HTR2A ag	OPRM1-OPRD1 ag	HTR5A inv ag	MOR-DOR inv ag
CC1=C(C(=O)N(C(C)C)C(C)C)CC(CC(=O)NC2CC2)C(=O)N1CCC1=CCCCC1 (stereo not drawn)	.	-1	.	.	.
Cc1ccc(C)c(OCCC(=O)NNC(=O)Cn2nc(C)cc2C)c1	12*	8	-1	-34	6
CCOC(=O)c1c(-c2ccccc2)oc2cc(CN(C)C)c(O)c(CN(C)C)c12	12*	-6	-1	-38	5
O=c1oc(-c2cccs2)nc2ccccc12	14*	3	0	4	1
CSc1cccc(NC(=O)CNC(=O)c2ccc3c(c2)OCO3)c1	10*	-3	-1	24	4
COc1ccc(OC)c(S(=O)(=O)N(C)CC(=O)N2CCOCC2)c1	11*	1	-4	22	13
O=C(C1=C[C@@H](c2csc3ccccc23)C[C@@H](OCCCCO)O1)N1CCN(Cc2ccc3c(c2)OCO3)CC1	1	35*	2	-10	-8
CC(C)CC1(C)NC(=O)N(CC(=O)N2C(C)CCCC2C)C1=O (stereo not drawn)	13*	-3	-2	3	8
CCc1ccc2c(c1)NC(=O)C2(C)Cc1ccccc1C#N (stereo not drawn)	.	-4	.	.	.
COc1ccc2ccccc2c1/C=N/NC(=O)c1sc(N)c(C#N)c1C	8	4	24*	-39	-129
O=S(=O)(/N=C(/Nc1cccnc1)c1ccccc1)c1ccc(F)cc1F	14*	-1	-4	-35	14
COc1ccc(Cl)cc1-c1cc(C(=O)NCc2cccc(C(F)(F)F)c2)[nH]n1	.	3	.	.	.
CCC(CC)NC(=O)c1nn(Cc2ccccc2)c(=O)c2ccccc12	9.8*	1	5	-26	-35
CCCCN1C(=O)C(CC(=O)NC2CCCCC2)CC(C(=O)N2CCCCCC2)=C1C (stereo not drawn)	.	6	.	.	.
O=C(Nc1ccc(CN2CCOCC2)cc1)c1ccc(Cl)cc1	1	-4	1	-3	-5
CC(=O)Nc1ccc(NC(=O)CCN2C(=O)c3ccccc3C2=O)cc1	-2	-5	-1	7	6
CC(=O)c1cccc(NS(=O)(=O)c2ccc(NC(=O)N3CCCCC3)cc2)c1	11*	0	-1	-5	4
CN1CCc2cc(Cl)c(O)cc2[C@@H](c2ccccc2)C1	18	7	-1	-79	7
CC1Nc2ncnc(N3CCN(c4ccccn4)CC3)c2N(Cc2ccccc2)C1=O (stereo not drawn)	-14	-20	-10	43*	45*
CC(C)CCNC(=O)C1(C)CCN1Cc1ccc(-c2ccccn2)cc1 (stereo not drawn)	.	-5	.	.	.
CCOc1ccc(Nc2nc(N)nc(CCl)n2)cc1	90*	6	68*	-166	-343
O=C(NCCNc1ccc([N+](=O)[O-])cc1C(F)(F)F)c1cccc(F)c1	14*	-5	2	6	-9
Cc1ccc2c(c1C)C(=O)C(=O)N2	0	-2	-3	-2	13
Cc1cccc2c1NC(=O)C2=O	-2	10	-8	6	41*
O=C1C(SCCO)=C(SCCO)C(=O)c2ccccc21	-10	-14	1	41*	-7
SMILES	HTR5A ag	HTR2A ag	OPRM1-OPRD1 ag	HTR5A inv ag	MOR-DOR inv ag
O=C(NC1CCCCC1)C(c1cccnc1)N(C(=O)CCl)c1cccc(Cl)c1 (stereo not drawn)	36*	1	35*	-76	-183
N#CCc1ccc(-c2cccc3nccn23)cc1	.	0	.	.	.
CC1(C(=O)NCc2ccccc2)CN(S(C)(=O)=O)CC(=O)N1Cc1cccc(C(F)(F)F)c1 (stereo not drawn)	.	3	.	.	.
CCCCCCCCN1C(=O)[C@H](CC(=O)NCc2ccccc2)C[C@@]2(C(=O)OC)CC(C)(C)CC=C12	.	-5	.	.	.
CC12CCC(C(=O)N(CSC(=S)N/N=C\c3ccccc3)C1=O)C2(C)C (stereo not drawn)	10*	-2	1	-11	-4
CCOC(=O)C1CCN(c2ccc([N+](=O)[O-])cc2)CC1	13*	-1	-3	-1	14
C=CCNc1nc(N2CCCCC2)c(C#N)c2c1CN(Cc1ccccc1)CC2	0	39*	-1	-11	5
